“And” between values parts separate entries of the source, which are not always exact repeats. Equal entries are not always repeated. Inconclusive results are not listed. The source holds several records for some structures; these can differ, active in one and inactive in another. The source made the active and inactive calls. Unless noted, the call rests on the fitted dose curve; in most records, active means well fitted curve in the direction sought with a large enough effect in the repeat runs; inconclusive means weak or mixed curves; inactive means no such curve, though single readings can be large; an effect the other way counts as inactive or inconclusive.

Test [1] in a line: qHTS assay to identify small molecule agonists of the hypoxia (HIF-1) signaling pathway - cell viability counter screen (AID 1224844; calls by dose curve; further: nearly all actives have a fitted effect of over 50% in size; further: potency means the concentration at half of the fitted maximal effect). In a few lines: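 HRE-bla ME-180 cells in medium with 0.5% dialyzed FBS were preincubated 5 hrs at 37C, exposed to compounds for 17 hrs, then viability was read as CellTiter-Glo luminescence after 30 min at room temperature, in the reporter wells.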

The nature of test [2]: qHTS assay to identify small molecule agonists of H2AX (AID 1224845; active means well fitted activation curve with a large enough effect in the signal ratio in the repeat runs, not every such curve was filed as active; the % refers to the signal ratio). In a few lines:
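Wild-type CHO-K1 cells, plated overnight, exposed 3hr at 37C to 15 concentrations (0.76% DMSO final). Lysed, then HTRF anti-pH2AX (S139) cryptate and anti-H2AX-d2 antibodies, 24 hr room temperature; 665/620 nm emission read.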
(In general: In qHTS, concentration-response curves come from the screen itself.)

Test [3] can be described thus: qHTS assay to identify small molecule agonists of H2AX - cell viability counter screen (AID 1224847; calls by dose curve; further: nearly all actives have a fitted effect of over 30% in size; further: potency means the concentration at half of the fitted maximal effect). The gist of the method: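 Quantitative HTS viability measurement: CHO-K1 wild-type cells in serum (10% FBS) medium, short 3 hr drug exposure at 37C with 0.76% DMSO, CellTiter-Glo luminescent detection.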
Test [4] is described as follows: qHTS assay to identify small molecule antagonists of the estrogen related receptor (ERR) signaling pathway from Tox21 library (AID 1224848). Further: nearly all actives have a fitted effect of over 50% in size. Further: potency means the concentration at half of the fitted maximal effect. The gist of the method: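 ERR reporter cell line (from NTP) seeded 2,000 cells/well, rested 6 h at 37 C/5% CO2, then pin-dosed with compounds in DMSO. After 18 h at 37 C, ONE-Glo added; luminescence read after 30 min at room temperature.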

Test [5] is described as follows: qHTS assay to identify small molecule agonists of the estrogen related receptor (ERR) signaling pathway from Tox21 library (AID 1224849; calls by dose curve; further: nearly all actives have a fitted effect of over 15% in size). To be noted: ERR reporter cell line, ONE-Glo luciferase, 18 h. In a few lines: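 ERR reporter cell line (NTP) seeded, rested 6 h at 37 C/5% CO2, then pinned with Tox21 compounds in DMSO. After 18 h at 37 C, ONE-Glo luciferase luminescence was read following 30 min at room temperature.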

Test [6] in a line: qHTS RealTime-Glo MT Cell Viability Assay in HepG2 cells - 24 hour (AID 1224867). Further: nearly all actives have a fitted effect of over 50% in size. Further: potency means the concentration at half of the fitted maximal effect. In a few lines:
(§1)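 Cells + NanoLuc/prosubstrate dispensed (600 cells/well) → 5 h at 37 C/5% CO2 → compounds in DMSO transferred → 40 h incubation at 37 C, luminescence read at 0, 8, 16, 24, 32, 40 h.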

The nature of test [7]: qHTS RealTime-Glo MT Cell Viability Assay in HEK293 cells - 32 hour (AID 1224868). Further: nearly all actives have a fitted effect of over 50% in size. Further: potency means the concentration at half of the fitted maximal effect. The gist of the method: (§2)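 Tox21 10K qHTS, HEK293, 600 cells/well, RealTime-Glo reagent co-dispensed with cells; 5 h preincubation, compound by pintool, 37 C, luminescence at 0–40 h.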
The nature of test [8]: A CellTox Green Cytotoxicity Assay to monitor cytotoxicity in HEK293 cells - 0 hour (AID 1224869). Further: nearly all actives have a fitted effect of over 50% in size. In a few lines:
(§3)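 HEK293 cells premixed with CellTox Green dye were seeded at 600 cells/well and left 5 h at 37 C/5% CO2 before pin transfer of 23 nL compound in DMSO. Fluorescence from dye bound to dead-cell DNA was read during 40 h treatment.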

A short description of test [9]: qHTS RealTime-Glo MT Cell Viability Assay in HepG2 cells - 40 hour (AID 1224870). Further: nearly all actives have a fitted effect of over 50% in size. The gist of the method:
(§4)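 HepG2 cells (600/well) mixed with RealTime-Glo MT reagent, settled 5 h at 37 C/5% CO2 before compound addition. Nonlytic NanoLuc luminescence from viable-cell prosubstrate reduction read repeatedly during 40 h treatment at 37 C.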

The nature of test [10]: A CellTox Green Cytotoxicity Assay to monitor cytotoxicity in HEK293 cells - 40 hour (AID 1224871). Further: nearly all actives have a fitted effect of over 45% in size. Further: potency means the concentration at half of the fitted maximal effect. The gist of the method:
as §3

Test [11] can be described thus: qHTS RealTime-Glo MT Cell Viability Assay in HEK293 cells - 16 hour (AID 1224872). Further: nearly all actives have a fitted effect of over 50% in size. Further: potency means the concentration at half of the fitted maximal effect. In a few lines:
as §2

The nature of test [12]: qHTS RealTime-Glo MT Cell Viability Assay in HEK293 cells - 40 hour (AID 1224874). Further: nearly all actives have a fitted effect of over 50% in size. Further: potency means the concentration at half of the fitted maximal effect. To be noted: RealTime-Glo luminescence; max response: stronger effect = lower value. In a few lines:
(§5)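 HEK293 cells mixed with RealTime-Glo reagents (NanoLuc plus cell-permeant prosubstrate) at 600 cells/well, preincubated 5 h at 37 C/5% CO2, then given 23 nL compound in DMSO. Nonlytic luminescence from viable cells was read at 0, 8, 16, 24, 32 and 40 h.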

Test [13] in a line: A CellTox Green Cytotoxicity Assay to monitor cytotoxicity in HEK293 cells - 24 hour (AID 1224875). Further: nearly all actives have a fitted effect of over 45% in size. Further: potency means the concentration at half of the fitted maximal effect. In a few lines: as §3
A short description of test [14]: A CellTox Green Cytotoxicity Assay to monitor cytotoxicity in HepG2 cells - 16 hour (AID 1224876). Further: nearly all actives have a fitted effect of over 45% in size. Further: potency means the concentration at half of the fitted maximal effect. In a few lines:
(§6)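 HepG2 cells were seeded together with the CellTox Green dye at 600 cells/well, left 5 h at 37 C/5% CO2, then given compounds in DMSO. Fluorescence from dye bound to dead-cell DNA was read repeatedly over 40 h of treatment at 37 C.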

Test [15] is described as follows: qHTS RealTime-Glo MT Cell Viability Assay in HepG2 cells - 32 hour (AID 1224877). Further: nearly all actives have a fitted effect of over 55% in size. Further: potency means the concentration at half of the fitted maximal effect. In a few lines:
as §1

Test [16] can be described thus: qHTS RealTime-Glo MT Cell Viability Assay in HEK293 cells - 0 hour (AID 1224880). Further: nearly all actives have a fitted effect of over 45% in size. Further: potency means the concentration at half of the fitted maximal effect. In a few lines: as §5
A short description of test [17]: qHTS RealTime-Glo MT Cell Viability Assay in HepG2 cells - 8 hour (AID 1224873). Further: nearly all actives have a fitted effect of over 55% in size. Further: potency means the concentration at half of the fitted maximal effect. The gist of the method: as §4
A short description of test [18]: A CellTox Green Cytotoxicity Assay to monitor cytotoxicity in HepG2 cells - 24 hour (AID 1224878). Further: nearly all actives have a fitted effect of over 45% in size. Further: potency means the concentration at half of the fitted maximal effect. In a few lines:
as §6

Test [19] can be described thus: A CellTox Green Cytotoxicity Assay to monitor cytotoxicity in HepG2 cells - 40 hour (AID 1224879). Further: nearly all actives have a fitted effect of over 40% in size. Further: potency means the concentration at half of the fitted maximal effect. The gist of the method: as §6
Test [20] can be described thus: qHTS assay to identify small molecule agonists of the hypoxia (HIF-1) signaling pathway (AID 1224846; active means well fitted activation curve with a large enough effect in the signal ratio in the repeat runs, not every such curve was filed as active; the % refers to the signal ratio). The gist of the method:
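HRE-bla ME-180 cells (beta-lactamase reporter under hypoxia response element) were plated at 2,000 cells/well in medium with 0.5% dialyzed FBS, rested 5 hrs, then given compounds in DMSO for 17 hrs at 37C, 5% CO2. Reporter induction was read with CCF4-AM FRET substrate.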
On the % scale 0 is the no-effect control and ±100 the full control effect.

For `NC(=O)CN1CCCC1=O`, the Potency result in test [1], in test [2], in [3], in test [4], in [6] and in [7] was “inactive” throughout. Also, the Potency result in [8], in test [9], in [10], in test [11], in test [13] and in test [14] was “inactive” in each case. Further, the Potency entry in test [15] and in test [16] was “inactive” each time. The results for the activity change, positive = activation in [5] (at 42.5 µM (top of the series)) and in [5] (at 92.4 µM (top of the series)) were 2.36% (inactive) and 6.19% (inactive), respectively. For the same molecule, the max response in test [12] is 3.12% (inactive) and 0.0955% (inactive).
With `O=C1C(Cl)=C(Cl)C(=O)c2ccccc21`, the Potency in test [1] was 7.79 µM (active); in [3] it was 22.6 µM (active) and 14.2 µM (active); in test [4] it was 24.4 µM (active) and inactive; in [6], 24.6 µM (active) and 11 µM (active); in test [7], 6.19 µM (active) and 7.76 µM (active); in test [10] it was 3.9 µM (active) and 4.9 µM (active). Moreover, the Potency was 6.19 µM (active) and 9.77 µM (active) in [11]; 21.9 µM (active) and 6.92 µM (active) in test [17]; 5.51 µM (active) and 6.92 µM (active) in test [12]; 3.9 µM (active) and 6.92 µM (active) in test [13]; 12.3 µM (active) and 4.9 µM (active) in test [14]; 31 µM (active) and 12.3 µM (active) in [15]. Also, the Potency is 12.3 µM (active) and 3.89 µM (active) in test [18]; 17.4 µM (active) and 4.36 µM (active) in [19]; 5.51 µM (active) in [16]. The activity change, positive = activation in test [5] (at 92.4 µM (top of the series)) is -82.7% (inactive) and -46.9% (inactive). Further, the Potency result in test [8] was “inactive”.
On to `CNC(=S)S`, for which the Potency result in test [1], in test [2], in test [3], in test [6], in test [7] and in test [8] was “inactive” in each case. The Potency entry in test [10], in test [11], in test [17], in [13], in test [14] and in [15] was “inactive” each time. Moreover, the Potency result in [19] and in [16] was “inactive” throughout. The molecule was called inactive in test [20]. Also, the max response in test [12] was 24.9% (inactive) and 0.0192% (inactive).
Regarding `CC[n+]1c(-c2ccccc2)c2cc(N)ccc2c2ccc(N)cc21`, the Potency is 21.8 µM (active) and inactive in test [1]; 4.34 µM (active) and 5.35 µM (active) in test [7]; 17.3 µM (active) and 23.9 µM (active) in [11]; 3.45 µM (active) and 2.13 µM (active) in [12]. In addition, the Potency result in test [3], in test [8], in test [9], in test [10], in test [13] and in test [14] was “inactive” in each case. In addition, the Potency result in test [18] and in [16] was “inactive” throughout.
For `CC(C)(c1ccccc1)c1ccc(O)cc1`, the Potency in test [3] was 112 µM (active) and 101 µM (active); in test [7], 27.5 µM (active); in [10], 24.3 µM (active) and 27.5 µM (active); in [11], 48.6 µM (active) and 30.9 µM (active); in test [12], 43.3 µM (active) and 27.5 µM (active); in test [13] it was 21.7 µM (active) and 43.6 µM (active). In addition, the Potency in [14] is 24.5 µM (active); in test [19] it was 48.6 µM (active) and 24.5 µM (active). Further, the Potency entry in [6], in [8], in test [9], in test [15] and in test [16] was “inactive” in each case.
In the case of `CCN(CC)C(=O)C(C)Oc1cccc2ccccc12` (stereo not given), the Potency entry in test [1], in test [2], in test [6], in test [7], in test [8] and in test [10] was “inactive” throughout. The Potency result in [11], in test [17], in test [13], in test [14], in test [15] and in test [18] was “inactive” in each case. For the same molecule, the Potency entry in [16] is “inactive”. Besides, in test [20], the molecule was called inactive. Further, in [12], the max response is -27.1% (inactive) and -29.7% (inactive).

These data come from PubChem BioAssay (Tox21).
